The source of these data is ChEMBL document CHEMBL2218924, “A broad activity screen in support of a chemogenomic map for kinase signalling research and drug discovery” (Biochem J, 2013).

Assay [1] addresses Tyrosine-protein kinase SYK (Homo sapiens) (UniProt P43405). Particulars: at 10 µM.
For assay [2], the target named is T1, Mitogen-activated protein kinase kinase kinase 7 (Homo sapiens) (UniProt O43318).
T1 sequence (whole entry): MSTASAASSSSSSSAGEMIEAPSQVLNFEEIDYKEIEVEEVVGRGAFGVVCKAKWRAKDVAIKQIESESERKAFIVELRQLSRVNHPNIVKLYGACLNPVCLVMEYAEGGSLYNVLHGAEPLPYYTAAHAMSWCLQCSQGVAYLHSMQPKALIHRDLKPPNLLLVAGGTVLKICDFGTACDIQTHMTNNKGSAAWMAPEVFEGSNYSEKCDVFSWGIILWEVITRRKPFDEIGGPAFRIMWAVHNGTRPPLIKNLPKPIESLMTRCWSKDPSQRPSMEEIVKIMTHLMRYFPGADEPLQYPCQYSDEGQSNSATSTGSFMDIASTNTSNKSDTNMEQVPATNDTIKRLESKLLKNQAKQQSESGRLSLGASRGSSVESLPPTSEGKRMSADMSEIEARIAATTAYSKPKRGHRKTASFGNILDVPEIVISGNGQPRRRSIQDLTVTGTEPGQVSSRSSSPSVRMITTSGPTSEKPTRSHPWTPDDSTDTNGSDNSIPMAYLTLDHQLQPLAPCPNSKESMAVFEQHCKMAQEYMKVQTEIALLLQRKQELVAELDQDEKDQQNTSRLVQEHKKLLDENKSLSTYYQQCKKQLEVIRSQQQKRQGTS
Particulars: at 1 µM.

The target of assay [3] is T1, Mitogen-activated protein kinase kinase kinase 7 (Homo sapiens). Particulars: at 10 µM.
In assay [4] the target is T2, Serine/threonine-protein kinase TAO1 (Homo sapiens) (UniProt Q7L7X3).
T2 sequence (whole entry): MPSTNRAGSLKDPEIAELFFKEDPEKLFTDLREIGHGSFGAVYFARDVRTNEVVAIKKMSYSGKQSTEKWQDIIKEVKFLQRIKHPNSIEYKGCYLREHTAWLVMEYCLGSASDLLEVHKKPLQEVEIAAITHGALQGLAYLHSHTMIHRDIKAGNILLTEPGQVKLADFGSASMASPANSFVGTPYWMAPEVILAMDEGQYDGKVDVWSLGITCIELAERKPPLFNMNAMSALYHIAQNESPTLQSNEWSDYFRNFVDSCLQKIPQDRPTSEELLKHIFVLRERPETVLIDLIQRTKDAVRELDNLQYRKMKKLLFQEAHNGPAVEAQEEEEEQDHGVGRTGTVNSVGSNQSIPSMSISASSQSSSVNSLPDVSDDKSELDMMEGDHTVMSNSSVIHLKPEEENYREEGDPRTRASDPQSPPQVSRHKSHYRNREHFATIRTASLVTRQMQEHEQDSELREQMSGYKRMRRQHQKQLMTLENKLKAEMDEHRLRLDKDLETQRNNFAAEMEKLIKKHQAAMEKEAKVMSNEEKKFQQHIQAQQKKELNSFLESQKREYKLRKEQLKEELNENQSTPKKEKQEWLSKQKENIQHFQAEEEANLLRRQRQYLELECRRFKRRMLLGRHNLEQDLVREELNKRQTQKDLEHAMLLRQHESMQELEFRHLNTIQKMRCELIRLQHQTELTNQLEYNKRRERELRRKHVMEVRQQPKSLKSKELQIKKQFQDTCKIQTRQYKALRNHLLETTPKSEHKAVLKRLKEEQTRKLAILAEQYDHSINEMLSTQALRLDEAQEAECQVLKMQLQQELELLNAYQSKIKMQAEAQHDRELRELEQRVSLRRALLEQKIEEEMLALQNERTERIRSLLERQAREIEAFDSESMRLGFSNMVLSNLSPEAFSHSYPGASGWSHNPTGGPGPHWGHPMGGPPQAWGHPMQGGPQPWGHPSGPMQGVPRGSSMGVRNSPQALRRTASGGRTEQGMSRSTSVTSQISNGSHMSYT
Particulars: at 1 µM.

The target in assay [5] is T2, Serine/threonine-protein kinase TAO1 (Homo sapiens). Particulars: at 10 µM.
Assay [6] deals with T3, Serine/threonine-protein kinase TAO2 (Homo sapiens) (UniProt Q9UL54).
T3 sequence (whole entry): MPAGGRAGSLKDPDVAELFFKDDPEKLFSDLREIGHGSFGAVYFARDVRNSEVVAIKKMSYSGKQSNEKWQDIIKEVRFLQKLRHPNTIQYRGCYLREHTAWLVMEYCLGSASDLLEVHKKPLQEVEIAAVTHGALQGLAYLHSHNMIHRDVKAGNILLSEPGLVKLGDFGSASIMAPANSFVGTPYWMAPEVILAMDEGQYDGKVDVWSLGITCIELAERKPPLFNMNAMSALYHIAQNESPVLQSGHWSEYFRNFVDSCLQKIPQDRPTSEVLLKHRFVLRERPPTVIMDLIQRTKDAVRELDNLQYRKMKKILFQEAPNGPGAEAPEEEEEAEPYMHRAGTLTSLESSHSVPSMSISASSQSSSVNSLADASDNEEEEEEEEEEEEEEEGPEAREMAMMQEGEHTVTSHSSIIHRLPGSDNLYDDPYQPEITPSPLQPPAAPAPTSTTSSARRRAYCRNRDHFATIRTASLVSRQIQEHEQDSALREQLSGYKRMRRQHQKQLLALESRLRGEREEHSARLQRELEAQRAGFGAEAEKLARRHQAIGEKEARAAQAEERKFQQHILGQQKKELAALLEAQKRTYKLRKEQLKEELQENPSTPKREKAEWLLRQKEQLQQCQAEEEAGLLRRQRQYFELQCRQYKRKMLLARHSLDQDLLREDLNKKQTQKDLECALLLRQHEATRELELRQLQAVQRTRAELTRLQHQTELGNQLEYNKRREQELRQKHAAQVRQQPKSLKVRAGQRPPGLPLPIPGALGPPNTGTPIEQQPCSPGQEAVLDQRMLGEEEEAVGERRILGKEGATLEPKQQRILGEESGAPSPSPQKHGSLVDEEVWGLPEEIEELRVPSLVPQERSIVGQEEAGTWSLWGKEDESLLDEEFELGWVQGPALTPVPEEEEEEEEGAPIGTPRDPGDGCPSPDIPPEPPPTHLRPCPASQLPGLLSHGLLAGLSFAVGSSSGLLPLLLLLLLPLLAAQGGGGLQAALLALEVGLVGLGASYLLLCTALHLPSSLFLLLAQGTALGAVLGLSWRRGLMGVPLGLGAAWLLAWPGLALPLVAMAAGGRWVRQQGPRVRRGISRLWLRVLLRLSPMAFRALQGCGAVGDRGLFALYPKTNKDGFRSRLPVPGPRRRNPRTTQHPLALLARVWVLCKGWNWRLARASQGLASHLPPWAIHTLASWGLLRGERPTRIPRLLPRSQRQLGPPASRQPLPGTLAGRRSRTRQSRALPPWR
Particulars: at 1 µM.

In assay [7] the target is T3, Serine/threonine-protein kinase TAO2 (Homo sapiens). Particulars: at 10 µM.
The target in assay [8] is T4, Serine/threonine-protein kinase TAO3 (Homo sapiens) (UniProt Q9H2K8).
T4 sequence (whole entry): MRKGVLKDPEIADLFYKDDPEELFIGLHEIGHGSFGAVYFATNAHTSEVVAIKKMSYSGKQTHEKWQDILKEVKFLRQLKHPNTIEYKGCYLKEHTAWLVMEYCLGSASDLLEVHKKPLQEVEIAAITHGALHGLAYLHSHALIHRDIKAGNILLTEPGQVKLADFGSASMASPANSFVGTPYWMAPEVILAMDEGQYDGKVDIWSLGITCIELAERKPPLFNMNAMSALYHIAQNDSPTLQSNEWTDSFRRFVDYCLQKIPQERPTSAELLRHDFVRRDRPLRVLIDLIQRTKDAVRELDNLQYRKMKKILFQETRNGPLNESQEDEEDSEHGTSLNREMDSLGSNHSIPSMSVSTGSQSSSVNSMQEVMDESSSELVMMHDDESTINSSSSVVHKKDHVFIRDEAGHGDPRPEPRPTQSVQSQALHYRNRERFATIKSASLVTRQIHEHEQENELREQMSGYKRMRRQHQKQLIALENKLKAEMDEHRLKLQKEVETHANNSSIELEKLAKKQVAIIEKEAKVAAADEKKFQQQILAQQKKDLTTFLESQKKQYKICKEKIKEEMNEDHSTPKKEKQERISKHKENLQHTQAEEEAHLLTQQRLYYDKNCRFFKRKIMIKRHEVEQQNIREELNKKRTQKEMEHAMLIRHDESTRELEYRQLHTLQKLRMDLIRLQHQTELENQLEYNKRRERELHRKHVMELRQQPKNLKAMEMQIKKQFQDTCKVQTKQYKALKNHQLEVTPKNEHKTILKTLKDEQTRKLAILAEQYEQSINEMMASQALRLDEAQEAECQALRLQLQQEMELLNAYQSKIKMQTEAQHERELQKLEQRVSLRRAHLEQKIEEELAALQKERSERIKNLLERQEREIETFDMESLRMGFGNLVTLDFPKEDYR
Particulars: at 1 µM.

Assay [9] deals with T4, Serine/threonine-protein kinase TAO3 (Homo sapiens). Particulars: at 10 µM.
Assay [10] has as its target T5, Serine/threonine-protein kinase TBK1 (Homo sapiens) (UniProt Q9UHD2).
T5 sequence (whole entry): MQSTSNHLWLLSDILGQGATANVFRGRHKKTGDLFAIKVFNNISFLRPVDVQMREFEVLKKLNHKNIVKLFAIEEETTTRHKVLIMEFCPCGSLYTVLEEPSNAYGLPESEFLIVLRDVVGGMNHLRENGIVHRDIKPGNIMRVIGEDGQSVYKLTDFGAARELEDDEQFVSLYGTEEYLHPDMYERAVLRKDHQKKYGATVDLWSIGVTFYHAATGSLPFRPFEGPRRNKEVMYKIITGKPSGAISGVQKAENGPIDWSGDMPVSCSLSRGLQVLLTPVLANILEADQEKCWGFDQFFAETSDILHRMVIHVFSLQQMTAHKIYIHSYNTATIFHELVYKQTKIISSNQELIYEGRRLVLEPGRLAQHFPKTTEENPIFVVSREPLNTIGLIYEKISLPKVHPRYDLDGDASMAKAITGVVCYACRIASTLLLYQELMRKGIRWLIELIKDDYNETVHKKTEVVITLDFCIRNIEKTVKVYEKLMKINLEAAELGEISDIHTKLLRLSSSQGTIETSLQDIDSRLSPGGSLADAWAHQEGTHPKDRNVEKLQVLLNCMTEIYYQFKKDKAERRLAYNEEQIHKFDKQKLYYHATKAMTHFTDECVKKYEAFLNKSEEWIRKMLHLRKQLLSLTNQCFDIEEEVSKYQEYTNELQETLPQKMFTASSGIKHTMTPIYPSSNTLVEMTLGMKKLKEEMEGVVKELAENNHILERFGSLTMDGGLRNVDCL
Particulars: at 1 µM.

On to `O=C(Nc1cccc(Nc2cc(Nc3cccc(C(F)(F)F)c3)ncn2)c1)C1CC1`, for which the residual activity was determined as 105% in [1]; 95% in assay [2]; 95% in assay [3]; 100% in assay [4]; 73% in assay [5]; 94% in assay [6]. Further, the residual activity in [7] was 80%; in assay [8], 100%; in assay [9] it was 96%; in assay [10] it was 89%.
